± gives the standard deviation of the averaged measurements.
test system: A549; experiment: relative viability (normalised to negative control = 1, bortezomib = 0) (fraction); higher = less cytotoxic; conditions: inflammatory serum-free RHB-A with cytokines + LPS; 5 d + 24 h CellTiter-Blue; compound 300 nM; GSK126 pretreatment: none (vehicle)

| SMILES | relative viability |
| --- | --- |
| CNC(=O)c1cc(Oc2ccc(NC(=O)Nc3cc(C(C)(C)C)nn3-c3ccc4ncccc4c3)c(F)c2)ccn1 [DCC-2036 (Rebastinib)] | 1.57 ± 0.06 |
| Cn1cc(-c2ccc3nnc(C(F)(F)c4ccc5ncccc5c4)n3n2)cn1 | 0.947 ± 0.026 |
| CC1(COc2ccc3c(c2)ncn3-c2ccc3cccc(N4CCC(N)CC4)c3n2)COC1 | 1.34 ± 0.12 |
| CC(C)(C)c1cc(NC(=O)Nc2ccc(-c3cn4c(n3)sc3cc(OCCN5CCOCC5)ccc34)cc2)no1 | 1 ± 0.031 |
| Cc1[nH]nc2ccc(-c3cncc(OC[C@@H](N)Cc4ccccc4)c3)cc12 | 0.273 ± 0.056 |
| CN(C)Cc1cccc(N=C(c2ccccc2)c2c(O)[nH]c3cc(C(N)=O)ccc23)c1 | 0.942 ± 0.13 |
| CC(C)n1nc(-c2cc3cc(O)ccc3[nH]2)c2c(N)ncnc21 | 0.431 ± 0.043 |
| C[C@]12CC[C@@H]3c4ccc(O)cc4C[C@@H](CCCCCCCCC[S+]([O-])CCCC(F)(F)C(F)(F)F)[C@H]3[C@@H]1CC[C@@H]2O (stereo partly drawn) [Fulvestrant] | 0.855 ± 0.024 |
| N#CC(=C(/N)Sc1ccccc1N)/C(C#N)=C(/N)Sc1ccccc1N | 0.684 ± 0.12 |
| CN(C)C/C=C/C(=O)Nc1cc2c(Nc3ccc(F)c(Cl)c3)ncnc2cc1O[C@H]1CCOC1 [BIBW2992; BIBW2992(Tovok)] | 0.328 ± 0.052 |
| Cc1cc(Nc2nc(N[C@@H](C)c3ncc(F)cn3)ncc2Cl)[nH]n1 | 1.13 ± 0.017 |
| Nc1ncnc2c1c(-c1cnc3[nH]ccc3c1)nn2C1CCCC1 | 0.533 ± 0.069 |
| CC[C@H](CO)Nc1nc(NCc2ccccc2)c2ncn(C(C)C)c2n1 [ROSCOVITINE; Roscovitine(CYC202); Roscovitine] | 0.902 ± 0.088 |

— the supplement of paper PMC6279402
